# Laboratory results as given in ChEMBL document CHEMBL1157539, “Thousands of chemical starting points for antimalarial lead identification” (Nature, 2010).
# Several values for one entry are separate records, joined by “and”; a condition that tells them apart may be missing. Equal values may be shown once.
# Test system: HepG2
# Assay: GSK_TCMDC: Percent inhibition of human HepG2 cell line. Test compounds present at 10uM.
# Assay type: functional
row,SMILES,Inhibition
1,C=C[C@H]1CN2CC[C@H]1C[C@H]2[C@H](O)c1cc(/C=C/c2ccc(F)cc2)nc2ccc(OC)cc12.Cl,25%
2,Fc1ccc(N(c2nc(-c3cc(F)cc(C(F)(F)F)c3)cs2)C2CCNCC2)cc1.O=C(O)C(F)(F)F,35%
3,CN(c1cc(NC(=O)c2ccc(F)cc2)ccn1)C1CCN(Cc2cccc(C#N)c2)CC1.O=C(O)C(F)(F)F,73%
4,CS(=O)(=O)Nc1ccc2[nH]cc(C3CC4CCC(C3)N4CC3CCC(NC(=O)/C=C/c4ccc(Cl)c(Cl)c4)CC3)c2c1 (stereo not drawn),3%
5,Cc1[nH]c2c(C)cc(NS(C)(=O)=O)cc2c1C1CCN(CC2CCN(C(=O)/C=C/c3ccc(Cl)c(Cl)c3)CC2)CC1,33%
6,Cl.Fc1ccc2[nH]cc(CCN3CCC(CNCc4ccccc4)CC3)c2c1,67%
7,O=C(O)/C=C\C(=O)O.OC1(c2ccc(Cl)c(C(F)(F)F)c2)CCN(CCOC2c3ccccc3CSc3ccc(Cl)cc32)CC1 (stereo not drawn),3%
8,Br.CC[C@H]1CN2CC[C@H]1C[C@H]2[C@H](O)c1ccnc2ccc(C#N)cc12,0%
9,CN(C(=O)OCc1ccccc1)C1CCC(CCN2CCC3(CC2)C(=O)NCN3c2cccc(C(F)(F)F)c2)(c2ccccc2)CC1 (stereo not drawn),19%
10,CC[C@H]1CN2CC[C@H]1C[C@H]2[C@H](O)c1cc(N2CCC3CCCCC3C2)nc2ccc(OC)cc12 (stereo partly drawn),50%
11,O=C(/C=C/c1cc(C(F)(F)F)ccc1F)N1CCC(CN2CCC(c3c[nH]c4ccccc34)CC2)CC1,22%
12,COc1cc(CN2CCN(c3ccnc(N(C)C4CCN(C)CC4)n3)CC2)cc(Cl)c1O,11%
13,COc1cccc(C(=O)C2CC2CN2CC=C(c3c[nH]c4cccc(Br)c34)CC2)c1 (stereo not drawn),22%
14,COCCSc1ccc(CC(C)NCC(O)c2cccc(Cl)c2)cc1.Cl (stereo not drawn),2%
15,CCCCCC(C)C(C)c1cc(O)c2c(c1)OC1(C(C)C)CC(O)C(C)C2C1 (stereo not drawn),1%
16,CC1CN=C(Nc2ncc(Cl)cc2Cl)N1.Cl (stereo not drawn),2%
17,O=C(/C=C/C=C/c1ccccc1)NC1CCC(CN2CCC(c3c[nH]c4ccccc34)CC2)CC1 (stereo not drawn),49%
18,O=C(NC1CCC(CN2CCC(c3c[nH]c4ccccc34)CC2)CC1)c1ccc(-c2cc(C(F)(F)F)ccc2Cl)o1 (stereo not drawn),5%
19,CC(=O)N(Cc1ccccc1-c1cccc(CNCc2ccc3c(c2)OCO3)c1)C1CCN(Cc2ccccc2)CC1.O=C(O)C(F)(F)F,17%
20,CC[C@H]1CN2CC[C@@H]1C[C@@H]2[C@@H](O)c1cc(-c2ccc(F)cc2)nc2ccc(OC)cc12.Cl,18%
21,CC(C)CNCc1cccc(-c2ccc(CN(C(=O)NC3CCCCC3)C3CCN(Cc4ccccc4)CC3)cc2)c1.O=C(O)C(F)(F)F,27%
22,O=C(/C=C/c1ccccc1Cl)NC1CCC(CN2CCC(c3c[nH]c4ccccc34)CC2)CC1 (stereo not drawn),33% and 41%
23,O=C(/C=C/c1ccc(Cl)c(Cl)c1)N1CCC(CN2C3CCC2CC(c2c[nH]c4ccccc24)C3)CC1 (stereo not drawn),84%
24,O=C(NC1CCC(N2CCC3(CC2)C(=O)NCN3c2ccccc2)CC1)c1cc2ccccc2[nH]1 (stereo not drawn),0%
25,Cc1c(C(=O)N[C@@H](C)c2ccccc2)c2cc(O)c(Br)cc2n1C1CCCCC1,4%
26,COC(=O)/C=C/C(=O)N[C@@H]1CC[C@@]2(O)[C@H]3Cc4ccc(O)c5c4[C@@]2(CCN3CC2CC2)[C@H]1O5.Cl,9%
27,CC(C)CNCc1ccc(-c2ccc(CN(C(=O)Nc3ccccc3)C3CCN(Cc4ccccc4)CC3)cc2)cc1.O=C(O)C(F)(F)F,27%
28,Cl.c1ccc2c(NCCCCCCNc3c4c(nc5ccccc35)CCCC4)c3c(nc2c1)CCCC3,90%
